# Screens (PubChem BioAssay)
# RORg inh = qHTS for inhibitors of ROR gamma transcriptional activity; Nuclear receptor ROR-gamma (Mus musculus), P51450; Drosophila S2 Gal4-RORgamma UAS-luciferase reporter, 20 h; Potency, µM (titrated, usually from 53.6 µM), inactives show at the highest dose activity change, negative = inhibition, hits mostly inhibitors; actives 5.4% (n = 310,000); AID 2551, 2010; also: potency is read from the fitted curve at half-maximal effect; % is scaled to controls: 0 for no effect and ±100 for the full control effect; nearly all actives have a fitted effect of over 60% in size
# Target sequence (P51450 whole entry, looked up, the tested form may be a part): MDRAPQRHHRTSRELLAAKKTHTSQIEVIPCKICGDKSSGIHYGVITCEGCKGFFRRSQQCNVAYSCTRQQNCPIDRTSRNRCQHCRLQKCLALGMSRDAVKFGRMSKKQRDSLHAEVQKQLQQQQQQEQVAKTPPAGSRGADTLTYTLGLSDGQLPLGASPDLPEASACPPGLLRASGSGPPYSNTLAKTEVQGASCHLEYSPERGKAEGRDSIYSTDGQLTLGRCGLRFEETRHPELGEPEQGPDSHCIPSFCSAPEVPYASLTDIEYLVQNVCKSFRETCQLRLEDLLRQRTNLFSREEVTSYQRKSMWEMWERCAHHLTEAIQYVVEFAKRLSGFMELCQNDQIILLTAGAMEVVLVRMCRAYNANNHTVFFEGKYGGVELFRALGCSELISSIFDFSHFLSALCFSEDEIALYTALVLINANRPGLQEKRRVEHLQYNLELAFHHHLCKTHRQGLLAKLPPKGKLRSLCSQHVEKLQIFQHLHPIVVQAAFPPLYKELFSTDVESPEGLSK
#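 Drosophila S2 cells stably expressing Gal4-DBD/mouse RORγ fusion under metallothionein promoter plus UAS-luciferase; compound 1 h, then 700 uM CuSO4 induction for 20 h at ambient temperature; inhibition read as reduced luminescence.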
# VP16 counter = VP16 counterscreen qHTS for inhibitors of ROR gamma transcriptional activity; Drosophila S2 Gal4-VP16 UAS-luciferase, luminescence, 20 h; Potency, µM (titrated, usually from 53.6 µM), without a hit: at the highest dose activity, negative = inhibition, most hits filed as inhibitors; actives 3.5% (n = 310,000); AID 2546, 2010;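 also: Gal4-VP16 expression switched on by copper sulfate through the metallothionein promoter; potency is read from the fitted curve at half-maximal effect; % is scaled to controls: 0 for no effect and ±100 for the full control effect; nearly all actives have a fitted effect of over 50% in size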
# SW480 rerep = A quantitative high throughput screen for small molecules that induce DNA re-replication in SW480 colon adenocarcinoma cells; SW480 DNA re-replication, Hoechst DNA content imaging, 48 h; Potency, µM (top dose mostly 46.1 µM), inactives show top-dose re-replication activation, most hits filed as activators; actives 1.8% (n = 340,000); AID 624297, 2012; also: potency is read from the fitted curve at half-maximal effect; % of control where 0% means no effect; nearly all actives have a fitted effect of over 55% in size
#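 SW480 cells exposed to compounds for 48 hr at 37 C, 5% CO2, then Hoechst-stained 40 min. Nuclear DNA content imaged by fluorescence scanning (405 nm excitation, 500-530 nm emission); re-replication scored as increased high-intensity nuclei.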
# MCF10A rereplic = A quantitative high throughput screen for small molecules that induce DNA re-replication in MCF 10a normal breast cells; actives 2.9% (n = 350,000); MCF 10A DNA re-replication, Hoechst nuclear intensity, 48 h; Potency, µM (series often up to 46.1 µM), inactives show at the highest dose activity, positive = re-replication, hits mostly activators; AID 624296, 2012; also: potency is read from the fitted curve at half-maximal effect; % of control where 0% means no effect; nearly all actives have a fitted effect of over 50% in size
# IL1B secr inh = qHTS for Inhibitors of Inflammasome Signaling: IL-1-beta AlphaLISA Primary Screen; THP-1 LPS/ATP IL-1B secretion, AlphaLISA, 16 h; stronger effect = lower value; activity change, % at 57.5 µM; actives 4.7% (n = 360,000); AID 743279, 2014; in the data active = activity change below about -50%; inconclusive = mostly about -30% to -49%; also: % is scaled to controls: 0 for no effect and ±100 for the full control effect
#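 THP-1 cells pretreated 1 hr with compounds (up to 57.5 uM final), then stimulated with LPS (250 ng/mL final) plus ATP (1.25 mM final); secreted IL-1B measured by AlphaLISA after 16 hr, decreased signal indicating inhibition.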
# * hit, by the source's call; ? = inconclusive; nt = no result given; [ ] = dose if it differs, or a comment. Hits are enriched below; roughly 11% of the tested compounds scored in any of these assays. Unless noted, calls follow the shape of the dose curve; as a rule, active = well fitted curve in the direction sought with a large enough effect; inconclusive = small, poorly fitted or top-dose-only effect, or another doubt; inactive = no such curve, though single readings can be large; an effect the other way counts as inactive or inconclusive.
SMILES,RORg inh,VP16 counter,SW480 rerep,MCF10A rereplic,IL1B secr inh
Cc1sc2ncnc(Sc3ccccc3C(=O)Nc3ccc(Br)cc3)c2c1C,10µM*,8.91µM*,nt,3.8%,-15.5
O=C(N/N=C/c1cccc([N+](=O)[O-])c1)c1cccs1,-27.3%,?,-3.3%,1.0%,-0.4
Cc1cc(C)n2[nH]c(=O)c(N=Nc3ccccc3)c2n1,5.4%,-4.1%,-3.8%[9.22 µM],-2.1%,3.3
COc1cc(C(=O)Nc2cccc(-c3nc4cc(C)ccc4o3)c2C)cc(OC)c1OC,-34.7%,1.9%,1.2%,7.31µM*,18.3
CCN(CC)C1CCN(Cc2cn[nH]c2-c2ccc(OC)c(F)c2)C1 (configuration not stated),3.3%,2.7%,4.11µM*,2.1%,-0.8
Oc1ccc(/C(Cc2ccc3ccccc3n2)=N\Nc2ccccc2)c(O)c1,7.7%,3.4%,14.4%,?,-97.9*
Cc1c(NC(=O)c2cc3c(s2)-c2ccccc2OC3)cccc1[N+](=O)[O-],39.1%,-2.0%,-1.0%,?,-73.4*
Cc1c(C(=O)Nc2ccc(F)cc2)oc2ccc(S(=O)(=O)N3CCC4(CC3)OCCO4)cc12,38.8%,-3.8%,0.4%,16.1%,0.0
COCCNC(=O)C1CCCN(Cc2cccc(C(F)(F)F)c2)CC1 (configuration not stated),nt,nt,nt,nt,20.3
FC(F)(F)c1cc(CCN2CCNC[C@@H]2CC2CCCCC2)cc(C(F)(F)F)c1,nt,nt,24.4%,18.4µM*,-101.4*
Cc1ccc(C)c(S(=O)(=O)N2CCN(c3nc(-c4cccnc4)nc4ccccc34)CC2)c1,nt,nt,-2.4%,0.651µM*,-0.5
O=S1(=O)N=C(N/N=C/C=C/c2ccccc2)c2ccccc21,0.398µM*,0.631µM*,nt,-0.3%,-4.2
COc1cccc(/C(=N/O)C2CC2c2ccc(Cl)cc2)c1 (configuration not stated),14.3%,-8.0%,14.6%,?,-88.4*
CCCOc1ccccc1NC(=O)/C=C/c1ccc(OC)c(S(=O)(=O)N2CCOCC2)c1,nt,nt,nt,nt,-22.7
O=C(N/N=C/C(Br)=C/c1ccccc1)c1ccc([N+](=O)[O-])cc1,12.6µM*,-19.0%,?,12.8%,?
COC(=O)Nc1ccc(S(=O)(=O)N2CCCc3ccccc32)cc1,-18.6%,-7.0%,1.64µM*,8.2µM*,49.5
CCC(CO)n1c(=S)[nH]c2cc(OC)c(OC)cc2c1=O (configuration not stated),11.2µM*,?,18.7%,?,13.7
COc1ccc(C(=O)c2cc([N+](=O)[O-])ccc2N2CCN(C)CC2)cc1,13.4%,-1.6%,?,8.2µM*,38.3
O=C(COc1ccccc1)Nc1nc2ccccc2[nH]1,?,nt,-4.5%,2.1%,-4.6
CCOc1ccc(C(=O)NCC(=O)N2CCCC2)cc1,3.3%,-11.9%,-3.7%,1.0%,26.4
Cc1cccc(NC(=O)c2nc[nH]c2C(=O)Nc2cccc(C)c2)c1,1.41µM*,2.82µM*,15.6%,?,3.1
CCOc1cc2[nH]c(=S)n(CCc3ccc(OC)c(OC)c3)c(=O)c2cc1OCC,14.3%,0.7%,-0.9%,12.6%,0.0
CC(C)=CCC/C(C)=C/C=N/NC(=O)c1ccccc1[N+](=O)[O-],6.31µM*,11.2µM*,-1.9%,?,?
O=C(N/C(=C\c1ccccc1)C(=O)N1CCCCC1)c1ccco1,-2.8%,4.8%,-3.0%,-4.1%,24.0
CN(C)c1ccc(/C=N/NC(=O)c2ccccc2Cl)cc1,-5.1%,?,2.59µM*,20.6µM*,?
SMILES,RORg inh,VP16 counter,SW480 rerep,MCF10A rereplic,IL1B secr inh
O=C(N/N=C\c1cccc(OC(=O)c2ccco2)c1)c1ccc2c(c1)OCO2,14.1µM*,6.31µM*,?,-66.0%,-16.9
COc1ccc(C(=O)N/N=C/c2ccc(N(C)c3ccccc3)cc2)cc1,nt,nt,8.6%,?,?
CCN1CCN(c2cc(=O)n(Cc3ccc(F)cc3)c(=O)[nH]2)CC1,5.7%,-9.0%,-9.1%,3.2%,15.9
O=C(COc1ccc2c3c(c(=O)oc2c1)CCC3)Nc1ccccn1,6.6%,-4.6%,-19.9%,1.2%,3.0
CC(=O)COc1cccc2ccc(/C=C/c3ccc(Br)s3)nc12,?,-5.6%,10.8%,18.4µM*,11.7
CCN1CCN(S(=O)(=O)c2ccc(Cl)c(C(=O)N(C)Cc3ccccc3)c2)CC1,nt,nt,-2.3%,8.2%,-20.0
Cc1ccc(-n2c(SCc3ccc([N+](=O)[O-])cc3)nc3ccccc3c2=O)cc1,33.9%,-4.3%,-2.0%,?,5.5
CCOc1ccc(S(=O)(=O)Nc2cccc(N(C)S(C)(=O)=O)c2)cc1,1.3%,-24.3%,-4.1%,1.9%,0.0
CC(=O)Nc1cccc(NC(=O)C2CCCN2C(=O)Nc2cccc(C)c2)c1 (configuration not stated),-39.4%,-1.2%,-15.5%,9.2µM*,12.8
CCC(C)c1ccc(NC(=S)NCc2cccnc2)cc1 (configuration not stated),?,22.4µM*,-5.1%,10.0%,0.0
COC(=O)C=C1CCC2C3CCC4=CC(=O)CCC4(C)C3C(=O)CC12C (configuration not stated),nt,nt,-0.6%,2.9%,-16.7
COC(=O)c1sc(NC(=O)c2ccc(C)o2)nc1C,?,-17.9%,-9.7%,-0.2%,3.6
CC1=CC(C)(C)N(S(=O)(=O)c2ccc(C)cc2)c2cc(C)ccc21,?,?,7.31µM*,?,36.5
O=C(CN1CCC(C(=O)c2ccc3c(c2)OCCO3)CC1)Nc1ccccc1C(F)(F)F,?,-6.7%,3.8%,16.4µM*,-56.9*
Cc1ccc([N+](=O)[O-])c(C(=O)N/N=C/c2cccs2)c1,1.41µM*,1.26µM*,1.1%,10.0%,-16.2
O=C(CSCc1ccccc1Cl)NN=C1CCCCCC1,24.5%,-2.7%,-3.0%,0.1%,-19.7
CNS(=O)(=O)c1cccc(C(=O)OCC(=O)/C=C2/N(C)c3ccccc3C2(C)C)c1,?,0.398µM*,3.1%,?,10.9
CCOC(=O)CCN1C(=O)[C@H]2[C@H]3[C@H](O)[C@H](O)C/C(=N/O[C@@H]4O[C@@H](COC(C)=O)[C@@H](OC(C)=O)[C@@H](OC(C)=O)[C@H]4OC(C)=O)[C@@H]3CC[C@@H]2C1=O,1.0%[10 µM],-3.5%[10 µM],nt,nt,nt
C#CCN(C[C@@H]1[C@@H](OC(=O)NCC2CCCCC2)[C@@H](OC(=O)NCC2CCCCC2)Cn2c(=O)n(CCCCCC)c(=O)n21)S(=O)(=O)c1ccc(C)cc1,nt,nt,nt,nt,-11.9
CC(=O)Nc1ccc(NC(=O)c2c(-c3ccccc3Cl)noc2C)cc1,8.2%,1.8%,-1.0%,2.4%,27.7
COc1ccccc1-c1cc(SC)c(C#N)c(=O)o1,?,?,18.4µM*,7.31µM*,?
CCC(=O)NC1=C(Nc2ccc(N)cc2)C(=O)c2ccccc2C1=O,12.6µM*,?,?,6.8%,-3.1
